# According to PubChem BioAssay (NCATS):
# Inconclusive results are not listed. Values without a mark were called inactive. The call rests on the fitted dose curve; in most records, active means well fitted activation curve with a large enough effect; inconclusive means small, poorly fitted or top-dose-only effect; inactive means flat fitted curve, though single readings scatter.
# Target: Nuclear receptor subfamily 1 group I member 3 (Homo sapiens) (UniProt Q14994)
# Assay: Primary qHTS for agonist of constitutive androstane receptor (CAR) against the NCATS DSHEA and TCM libraries (AID 1794839); further: 0% is about no effect
# Settings: CAR agonist reporter cells, qHTS luminescence, CAR antagonist co-added at 0.75 µM; series mostly up to 40 µM; activation: at the top concentration
# Method in brief: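 HepG2-CYP2B6-hCAR cells (2,500/well) were attached for 5 h, then treated for 24 h at 37 °C with compounds plus 0.75 µM PK11195. Luciferase luminescence (ONE-Glo) was read, with CellTiter-Fluor viability (Ex/Em 405/540 nm).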
# Nuclear receptor subfamily 1 group I member 3 (Homo sapiens), sequence (Q14994 whole entry, looked up): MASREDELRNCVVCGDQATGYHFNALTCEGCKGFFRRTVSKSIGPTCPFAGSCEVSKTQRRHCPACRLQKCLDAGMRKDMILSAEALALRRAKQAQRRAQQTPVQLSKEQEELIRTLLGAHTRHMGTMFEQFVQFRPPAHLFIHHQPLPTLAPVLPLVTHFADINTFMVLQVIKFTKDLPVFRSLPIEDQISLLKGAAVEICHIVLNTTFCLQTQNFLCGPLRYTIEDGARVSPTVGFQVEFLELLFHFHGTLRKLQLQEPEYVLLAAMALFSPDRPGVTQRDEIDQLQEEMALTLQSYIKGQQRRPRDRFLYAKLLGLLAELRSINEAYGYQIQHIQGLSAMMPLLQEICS
row,Structure (SMILES),activation
1,CCCCCCCCCCCC(=O)OCC(O)CO (stereo not given),9.59%
2,Oc1cccc(O)c1O,-13.2%
3,COC1=C(OC)C(=O)C(C/C=C(\C)CC/C=C(\C)CC/C=C(\C)CC/C=C(\C)CC/C=C(\C)CC/C=C(\C)CC/C=C(\C)CC/C=C(\C)CC/C=C(\C)CCC=C(C)C)=C(C)C1=O,14%
4,CCCCC/C=C\C/C=C\C/C=C\CCCCC(=O)O,-21.9% [at 5 µM]
5,CC(C)=CCC/C(C)=C/C=C/C(C)=C/C=C/C(C)=C/C=C/C=C(C)/C=C/C=C(C)/C=C/C=C(\C)CCC=C(C)C,8.05%
